From PubChem BioAssay
Values joined by “and” are separate entries in the source; they are usually repeats but may differ in a detail not shown here. Equal values may be shown once. Active and inactive are the calls of the source.

Columns and labels:
[1] = small molecules captured by biotinylated probe aFSTL3 – biochemical, small-molecule microarray, fluorescence 635/667, stem cell growth factor project, primary screen (AID 1064); conditions: higher = more signal;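 note: measures binding of the biotinylated anti-FSTL3 antibody to printed compounds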
[2] = binders from COS7 lysate, DM2A8 probe, primary screen, torsin A project, cell lysate, small-molecule microarray, fluorescence 635/667 (AID 1065); conditions: higher = more signal, COS7 lysate expressing mutant human TOR1A
[3] = small molecules captured by biotinylated probe aFGF2 – biochemical, small-molecule microarray, fluorescence 635/667, stem cell growth factor project, primary screen (AID 1067); conditions: higher = more signal;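 note: measures binding of biotinylated aFGF2 protein to printed compounds on slides; z-score merges feature fluorescence and signal-to-noise across triplicate slides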
[4] = small molecules captured by biotinylated probe aFGF10 – biochemical, small-molecule microarray, fluorescence 635/667, stem cell growth factor project, primary screen (AID 1071); conditions: higher = more signal;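 note: score merges 667 nm spot intensity and signal to noise from triplicate slides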
[5] = molecular target: Neurogenic locus notch homolog protein 2 (Homo sapiens) (UniProt Q04721); experiment: small molecules binding Notch2 protein – biochemical, small-molecule microarray, 635 nm fluorescence, stem cell growth factors, primary screen (AID 1073); conditions: higher = more signal
Sequence of Neurogenic locus notch homolog protein 2 (Homo sapiens) (Q04721 whole entry, looked up, canonical isoform): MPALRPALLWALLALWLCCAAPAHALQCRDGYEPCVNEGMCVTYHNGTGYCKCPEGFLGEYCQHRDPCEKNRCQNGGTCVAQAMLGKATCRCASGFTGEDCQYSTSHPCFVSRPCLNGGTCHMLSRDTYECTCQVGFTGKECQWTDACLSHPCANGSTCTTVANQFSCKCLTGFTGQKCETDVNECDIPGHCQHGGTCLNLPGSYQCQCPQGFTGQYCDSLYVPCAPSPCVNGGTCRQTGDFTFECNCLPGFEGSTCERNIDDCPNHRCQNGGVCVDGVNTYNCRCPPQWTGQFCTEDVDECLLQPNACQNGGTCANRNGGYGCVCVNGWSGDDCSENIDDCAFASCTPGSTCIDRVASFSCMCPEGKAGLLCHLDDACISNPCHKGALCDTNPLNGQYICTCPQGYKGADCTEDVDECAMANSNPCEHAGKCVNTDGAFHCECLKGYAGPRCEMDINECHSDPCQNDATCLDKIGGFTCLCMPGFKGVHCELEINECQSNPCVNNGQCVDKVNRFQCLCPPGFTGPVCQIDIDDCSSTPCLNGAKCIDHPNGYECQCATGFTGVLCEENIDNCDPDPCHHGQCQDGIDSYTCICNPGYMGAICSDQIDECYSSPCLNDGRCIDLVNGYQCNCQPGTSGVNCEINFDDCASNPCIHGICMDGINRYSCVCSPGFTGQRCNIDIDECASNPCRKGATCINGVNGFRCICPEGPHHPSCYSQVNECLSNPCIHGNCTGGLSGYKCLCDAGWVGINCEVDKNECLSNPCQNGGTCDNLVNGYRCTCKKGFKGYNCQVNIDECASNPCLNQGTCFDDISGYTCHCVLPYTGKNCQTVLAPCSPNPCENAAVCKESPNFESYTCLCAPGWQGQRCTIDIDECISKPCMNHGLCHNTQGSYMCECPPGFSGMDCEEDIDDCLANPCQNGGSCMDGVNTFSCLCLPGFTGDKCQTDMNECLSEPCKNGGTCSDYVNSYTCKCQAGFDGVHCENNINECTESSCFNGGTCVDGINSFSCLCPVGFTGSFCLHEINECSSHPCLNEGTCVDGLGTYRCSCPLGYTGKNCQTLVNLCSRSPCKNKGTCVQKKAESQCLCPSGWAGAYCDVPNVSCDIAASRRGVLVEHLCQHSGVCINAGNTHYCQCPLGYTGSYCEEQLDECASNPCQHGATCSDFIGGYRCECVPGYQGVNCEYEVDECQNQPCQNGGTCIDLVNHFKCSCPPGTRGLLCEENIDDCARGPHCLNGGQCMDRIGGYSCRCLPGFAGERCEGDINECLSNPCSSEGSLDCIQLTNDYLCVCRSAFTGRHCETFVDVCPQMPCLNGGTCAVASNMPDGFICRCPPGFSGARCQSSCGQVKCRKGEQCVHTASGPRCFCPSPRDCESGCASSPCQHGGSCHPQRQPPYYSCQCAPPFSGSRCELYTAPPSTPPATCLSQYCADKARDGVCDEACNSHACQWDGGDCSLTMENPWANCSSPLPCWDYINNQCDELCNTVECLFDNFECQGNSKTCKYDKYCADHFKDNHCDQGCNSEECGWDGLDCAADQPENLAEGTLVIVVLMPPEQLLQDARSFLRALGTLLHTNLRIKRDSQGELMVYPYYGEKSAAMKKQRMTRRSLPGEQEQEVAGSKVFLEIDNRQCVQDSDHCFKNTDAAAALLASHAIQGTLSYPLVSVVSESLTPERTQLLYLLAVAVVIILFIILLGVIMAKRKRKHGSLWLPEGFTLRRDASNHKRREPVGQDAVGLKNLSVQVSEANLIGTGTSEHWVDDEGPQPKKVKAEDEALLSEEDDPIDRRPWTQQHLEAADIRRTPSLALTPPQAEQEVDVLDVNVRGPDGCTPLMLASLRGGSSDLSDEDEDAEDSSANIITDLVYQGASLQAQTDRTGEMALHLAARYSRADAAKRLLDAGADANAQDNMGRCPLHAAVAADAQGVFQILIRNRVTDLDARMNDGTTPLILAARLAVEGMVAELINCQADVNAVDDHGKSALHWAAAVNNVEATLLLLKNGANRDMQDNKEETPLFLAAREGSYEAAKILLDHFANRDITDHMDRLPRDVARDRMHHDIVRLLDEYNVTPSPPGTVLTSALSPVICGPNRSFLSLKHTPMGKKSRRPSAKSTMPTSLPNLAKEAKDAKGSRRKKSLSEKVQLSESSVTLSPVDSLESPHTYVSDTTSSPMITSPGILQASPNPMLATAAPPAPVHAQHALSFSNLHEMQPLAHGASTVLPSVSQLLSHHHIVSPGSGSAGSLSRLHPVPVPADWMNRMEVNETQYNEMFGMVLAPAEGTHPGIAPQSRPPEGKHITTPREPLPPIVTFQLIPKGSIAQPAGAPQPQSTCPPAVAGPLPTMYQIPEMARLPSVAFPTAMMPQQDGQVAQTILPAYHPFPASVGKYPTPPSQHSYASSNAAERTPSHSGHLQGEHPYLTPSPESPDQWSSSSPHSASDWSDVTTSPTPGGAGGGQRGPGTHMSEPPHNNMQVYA

[6] = molecular target: Pro-neuregulin-1, membrane-bound isoform (Homo sapiens) (UniProt Q02297); experiment: small molecules binding neuregulin-1 protein – biochemical, small-molecule microarray, fluorescence 635/667, psychiatric disease protein project, primary screen (AID 1075); conditions: NRG1 binding, 635 nm fluorescence, higher = more signal;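 note: score combines 667 nm spot fluorescence with signal to noise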
[7] = tested on: Neuregulin-1 EGF-like domain; experiment: small molecules binding NRG1 EGF domain – biochemical, small-molecule microarray, 635 nm fluorescence, primary screen (AID 1081); conditions: higher = more signal;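 note: binding of the protein to compounds printed on small-molecule microarray slides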
[8] = FRG1 expression reporter modulators in myotubes – cell-based, C2C12 myotubes, firefly/Renilla luciferase, luminescence, FRG1 inhibition for FSHD, primary screen (AID 1084); conditions: FRG1 promoter luciferase, higher = more signal, called active from +8 up or from −8 down
[9] = small molecules captured by biotinylated probe aFST – biochemical, small-molecule microarray, fluorescence 635/667, stem cell growth factor project, primary screen (AID 1086); conditions: higher = more signal;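 note: score merges 667 nm fluorescence with signal-to-noise of each printed compound spot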
[10] = binders of probe aHhip on microarray, primary screen, stem cell growth factor project, biochemical, small-molecule microarray, fluorescence 635/667 (AID 1087); conditions: higher = more signal;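 note: score merges spot fluorescence at 667nm with spot signal to noise ratio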
[11] = tested on: PRMT1 (protein arginine N-methyltransferase 1); experiment: small molecules binding arginine methyltransferase PRMT1 – biochemical, small-molecule microarray, 635 nm fluorescence, primary screen (AID 1088); conditions: higher = more signal;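 note: binding of Prmt1 protein to compounds spotted on small-molecule microarray slides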
[12] = growth effects on S. cerevisiae YJM789 – YJM789 clinical isolate, OD600, 24 h, basal, primary screen (AID 1089); conditions: higher = more signal, called active from +8 up or from −8 down;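 note: growth of clinical yeast isolate S. cerevisiae YJM 789 seeded 1000 cells per well; test concentration not given here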
[13] = S. pombe growth modifiers, basal conditions – strain 972, OD600, 24 h, no modulator, primary screen (AID 1090);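 note: basal condition with compound alone and no growth modifier present; test concentration not given here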; conditions: S. pombe 972 growth, higher = more signal, called active from +8 up or from −8 down
[14] = budding yeast growth modifiers under rapamycin – strain BY4716, OD600, 96 h, primary screen (AID 1091); note: test concentration not given here; conditions: S. cerevisiae BY4716 + rapamycin, higher = more signal, called active from +8 up or from −8 down
[15] = molecular target: Torsin-1A-interacting protein 2 (Homo sapiens) (UniProt Q8NFQ8); experiment: small molecules binding lysate-expressed LULL1 – cell lysate, human LULL1 lysate, 635/667 nm fluorescence, primary screen (AID 1092); conditions: small-molecule microarray, hLULL1 lysate binding, 635 nm fluorescence; higher = more signal;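 note: probe is lysate of COS7 cells overexpressing human LULL1; score merges per-feature 667 nm fluorescence with signal-to-noise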
[16] = optical density change of DRC41 E. coli – strain DRC41, OD650, 24 h, E. coli filamentation project, primary screen (AID 1093);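 note: MC1000 strain lacking acrAB efflux and sulA so SOS filamentation is blocked; test concentration not given here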; conditions: E. coli DRC41 growth, higher = more signal, called active from +8 up or from −8 down
[17] = probe aLefty2 binding to arrayed compounds – biochemical, biotinylated probe, 635/667 nm fluorescence, primary screen (AID 1094); conditions: small-molecule microarray, higher = more signal;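 note: score merges spot fluorescence near 667 nm with spot signal-to-noise ratio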
[18] = tested on: Noggin (protein binding on small-molecule microarray); experiment: small molecules binding Noggin protein – biochemical, 635/667 nm fluorescence, primary screen (AID 1095); conditions: 635 nm fluorescence, higher = more signal;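 note: score merges 667 nm feature fluorescence with signal to noise over triplicate slides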
[19] = molecular target: Neurogenic locus notch homolog protein 3 (Homo sapiens) (UniProt Q9UM47); experiment: small molecules binding NOTCH3 protein – biochemical, 635/667 nm fluorescence, primary screen (AID 1096); conditions: small-molecule microarray, 635 nm fluorescence, higher = more signal
Sequence of Neurogenic locus notch homolog protein 3 (Homo sapiens) (Q9UM47 whole entry, looked up): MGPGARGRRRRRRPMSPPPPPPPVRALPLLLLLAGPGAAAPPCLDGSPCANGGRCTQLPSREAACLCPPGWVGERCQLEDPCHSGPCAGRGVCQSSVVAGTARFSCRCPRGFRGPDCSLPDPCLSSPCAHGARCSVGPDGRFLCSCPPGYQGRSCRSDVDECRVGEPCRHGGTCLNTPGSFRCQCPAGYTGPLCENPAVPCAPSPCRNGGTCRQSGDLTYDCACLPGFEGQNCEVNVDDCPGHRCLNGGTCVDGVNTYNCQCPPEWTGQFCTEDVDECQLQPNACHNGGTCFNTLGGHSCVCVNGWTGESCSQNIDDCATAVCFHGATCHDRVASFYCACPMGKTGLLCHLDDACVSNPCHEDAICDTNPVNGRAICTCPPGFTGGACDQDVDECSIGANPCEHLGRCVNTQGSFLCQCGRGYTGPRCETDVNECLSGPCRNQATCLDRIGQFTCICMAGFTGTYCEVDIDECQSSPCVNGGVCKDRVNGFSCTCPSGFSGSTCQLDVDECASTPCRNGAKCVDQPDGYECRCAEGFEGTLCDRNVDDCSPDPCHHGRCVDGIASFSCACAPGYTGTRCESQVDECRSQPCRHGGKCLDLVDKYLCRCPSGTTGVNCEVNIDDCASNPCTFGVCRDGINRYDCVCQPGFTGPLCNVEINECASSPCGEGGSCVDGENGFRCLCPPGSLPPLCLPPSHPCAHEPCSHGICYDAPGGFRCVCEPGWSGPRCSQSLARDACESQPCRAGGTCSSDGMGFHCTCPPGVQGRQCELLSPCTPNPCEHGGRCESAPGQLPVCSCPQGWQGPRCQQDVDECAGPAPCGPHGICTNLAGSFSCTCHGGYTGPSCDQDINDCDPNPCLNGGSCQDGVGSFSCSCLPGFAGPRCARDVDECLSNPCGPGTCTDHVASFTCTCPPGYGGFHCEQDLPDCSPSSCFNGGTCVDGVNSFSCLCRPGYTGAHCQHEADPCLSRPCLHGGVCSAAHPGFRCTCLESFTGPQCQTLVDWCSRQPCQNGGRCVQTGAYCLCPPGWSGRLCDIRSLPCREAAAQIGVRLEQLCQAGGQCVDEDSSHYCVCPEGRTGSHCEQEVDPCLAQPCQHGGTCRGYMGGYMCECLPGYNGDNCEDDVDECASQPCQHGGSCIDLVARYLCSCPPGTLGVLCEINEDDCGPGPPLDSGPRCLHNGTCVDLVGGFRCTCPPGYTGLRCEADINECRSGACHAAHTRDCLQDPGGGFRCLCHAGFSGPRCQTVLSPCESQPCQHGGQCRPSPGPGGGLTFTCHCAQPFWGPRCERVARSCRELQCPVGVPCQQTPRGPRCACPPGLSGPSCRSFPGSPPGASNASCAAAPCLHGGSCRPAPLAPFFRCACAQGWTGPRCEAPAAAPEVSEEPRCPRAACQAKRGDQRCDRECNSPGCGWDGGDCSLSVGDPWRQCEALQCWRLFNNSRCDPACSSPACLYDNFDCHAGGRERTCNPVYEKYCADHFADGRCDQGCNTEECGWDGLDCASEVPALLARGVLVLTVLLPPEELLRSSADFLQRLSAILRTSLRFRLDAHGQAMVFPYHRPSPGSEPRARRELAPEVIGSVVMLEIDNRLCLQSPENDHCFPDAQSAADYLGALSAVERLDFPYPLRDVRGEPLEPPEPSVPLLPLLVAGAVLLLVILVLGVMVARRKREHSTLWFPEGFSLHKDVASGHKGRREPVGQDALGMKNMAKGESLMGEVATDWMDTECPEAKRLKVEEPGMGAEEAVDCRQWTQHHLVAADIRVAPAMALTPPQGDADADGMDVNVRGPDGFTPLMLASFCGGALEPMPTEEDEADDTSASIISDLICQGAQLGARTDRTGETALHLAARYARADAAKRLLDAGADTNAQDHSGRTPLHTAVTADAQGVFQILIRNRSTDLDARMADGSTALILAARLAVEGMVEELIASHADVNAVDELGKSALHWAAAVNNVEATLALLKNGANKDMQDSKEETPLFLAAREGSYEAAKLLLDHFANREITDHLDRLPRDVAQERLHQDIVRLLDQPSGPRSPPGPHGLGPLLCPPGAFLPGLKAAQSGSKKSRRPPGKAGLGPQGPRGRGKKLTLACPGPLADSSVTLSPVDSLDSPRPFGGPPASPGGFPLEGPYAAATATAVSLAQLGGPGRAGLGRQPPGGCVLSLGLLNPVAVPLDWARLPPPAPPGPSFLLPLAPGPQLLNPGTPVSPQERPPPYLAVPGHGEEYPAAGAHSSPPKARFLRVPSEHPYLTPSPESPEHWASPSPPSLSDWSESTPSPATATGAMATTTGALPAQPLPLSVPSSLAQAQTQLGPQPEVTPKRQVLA

[20] = probe aEGFR binding to arrayed compounds – biochemical, biotinylated probe, 635/667 nm fluorescence, primary screen (AID 1097); conditions: small-molecule microarray, higher = more signal;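 note: probe is a biotinylated anti-EGFR antibody binding compounds printed on slides; score combines fluorescence near 667 nm and signal to noise of each spot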

Row | Compound | composite z-score [1] | composite z-score [2] | composite z-score [3] | composite z-score [4] | composite z-score [5] | composite z-score [6] | composite z-score [7] | z-score [8] | composite z-score [9] | composite z-score [10] | composite z-score [11] | z-score [12] | z-score [13] | z-score [14] | composite z-score [15] | z-score [16] | composite z-score [17] | composite z-score [18] | composite z-score [19] | composite z-score [20]
1 | C=CCN(CCCCC)C(=O)C(c1cccs1)N(CCOCCO)C(=O)/C=C\C(=O)O (stereo not given) | -0.192 and 0.0796 | 0.185 and -1.07 | -0.157 and -0.113 | -1.26 and -0.317 | -1.84 and -1.41 | -0.661 and -0.969 | -0.196 and -0.609 | 0.874 (inactive) and 1.45 (inactive) | -1.48 and -0.675 | -0.0922 and -0.41 | -0.718 and -0.737 | -1.32 (inactive) and -1.53 (inactive) | -0.464 (inactive) and -0.606 (inactive) | -0.289 (inactive) and -0.433 (inactive) | -0.93 and -0.573 | 0.986 (inactive) and 1.18 (inactive) | -0.0977 and -0.0831 | -1.24 and -1.19 | -1.09 and -1.06 | -0.231 and -0.324
2 | CCOC(=O)C[C@H]1[C@H](OC(=O)c2ccccc2-c2ccccc2)[C@@H](NC(=O)c2ccccc2)c2cc(OCCCO)ccc2N1C(=O)c1ccc2ccccc2n1 | -0.0767 and -0.127 | 0.455 and 0.0871 | 0.0047 and -0.094 | 0.507 and 0.191 | 0.708 and 0.964 | -0.106 and 0.749 | 0.738 and 0.565 | -0.129 (inactive) and -0.113 (inactive) | 0.214 and 0.306 | 0.347 and -0.0994 | -0.0222 and 1.19 | -0.0469 (inactive) and -0.78 (inactive) | -0.19 (inactive) and 0.209 (inactive) | -0.0952 (inactive) and 0.0526 (inactive) | 0.549 and 1.01 | 1.02 (inactive) and -0.728 (inactive) | -0.0437 and 0.0212 | 0.357 and 0.843 | 0.481 and 0.737 | 0.0323 and -0.0815
3 | CC(C)CCN1CCc2nc(-c3ccccc3)c3c(c2C1)CO[C@@H](C)C3 | 1.3 | 0.0532 | -0.0996 | 0.491 | 0.698 | 0.334 | 1.17 | -0.174 (inactive) | 0.57 | 0.208 | 0.837 | -0.334 (inactive) | -0.519 (inactive) | 0.622 (inactive) | 1.8 | 0.825 (inactive) | -0.0641 | 0.444 | 0.922 | -0.0578
4 | C[N+](C)(C)CCCCCCNC(=O)[C@H]1C[C@H]2C(=O)N[C@@H](CCCC[N+](C)(C)C)C(=O)N2[C@H]1c1ccc(O)cc1 | 0.267 and 0.341 | 0.137 and 0.115 | -0.106 and -0.158 | 0.105 and 0.129 | -0.2 and -0.619 | -0.0293 and -0.0659 | 1.07 and 1.41 | 0.996 (inactive) and -0.0859 (inactive) | -0.15 and -0.508 | -0.0994 and 0.2 | 0.258 and -0.147 | 0.166 (inactive) and 0.547 (inactive) | 0.268 (inactive) and -0.656 (inactive) | 0.122 (inactive) and 0.411 (inactive) | 0.106 and 0.967 | 0.595 (inactive) and -0.0409 (inactive) | -0.0322 and -0.0179 | 0.938 and 0.161 | -0.275 and -0.316 | -0.151 and -0.236
